# Measurements as given in PubChem BioAssay (NCI).
# About 83,000 compounds went through this panel and 20% of them were active in at least one assay; those are over-represented in the sample as a whole.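 Cells were grown in 96-well plates and exposed to the test compound at a single concentration for 48 hours; results are reported as percent growth, with values below 10 considered active.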 A number with no mark means an inactive call. Active and inactive are the calls of the source.
# Legend:
# Assay in all cases: NCI-60 one-dose screen, 48 h (100 = growth as untreated, 0 = no growth, -100 = all killed)
# Settings in all cases: 10 µM unless noted
# [1] = tested on: DU-145 prostate
# [2] = tested on: K-562 leukemia
# [3] = tested on: MALME-3M melanoma
# [4] = tested on: MDA-MB-231 breast
# [5] = tested on: RXF 393 renal
# [6] = tested on: SF-268 CNS
# [7] = tested on: SF-295 CNS
# [8] = tested on: SF-539 CNS
# [9] = tested on: UACC-257 melanoma
# [10] = tested on: M14 melanoma
# [11] = tested on: HCT-15 colon
# [12] = tested on: HT29 colon
# [13] = tested on: SNB-75 CNS
# [14] = tested on: SNB-19 CNS
# [15] = tested on: U251 CNS
# [16] = tested on: PC-3 prostate
# [17] = tested on: UACC-62 melanoma
# [18] = tested on: LOX IMVI melanoma
# [19] = tested on: SK-MEL-28 melanoma
# [20] = tested on: SK-MEL-5 melanoma
Compound,growth [1],growth [2],growth [3],growth [4],growth [5],growth [6],growth [7],growth [8],growth [9],growth [10],growth [11],growth [12],growth [13],growth [14] [%],growth [15],growth [16],growth [17],growth [18],growth [19],growth [20]
NNc1nnc2nc(Nc3ccccc3)nc(Nc3ccc(S(N)(=O)=O)cc3)n12,112%,101%,101%,95.8%,101%,107%,106%,96.5%,106%,108%,100%,108%,90.6%,102,105%,103%,95.8%,97.3%,106%,
Clc1ccc2[nH]cc(-c3nn4cc(-c5ccncc5)nc4s3)c2c1,53.1%,49%,26.9%,50.8%,79%,39.1%,71%,25.8%,90.7%,67.7%,57.6%,72.8%,72.4%,,52.5%,9.36% (active),25.8%,49.9%,53.8%,38.3%
O=C(/C=C/c1csc(Br)n1)NO,25%,9.85% (active),1% (active),34.1%,-15.9% (active),57.6%,7.79% (active),35.4%,22.3%,27.1%,49%,11.3%,9.37% (active),38.5,31.4%,44.3%,-2.56% (active),-13.8% (active),33.4%,
COc1cccc2c1[C@H](OC)[C@]13O[C@@]1(C2=O)[C@H](O)[C@H](C)[C@@](O)(C(=O)[C@@H]1O[C@H]1C)[C@@H]3O,-20.6% (active),-27% (active),-56.7% (active),-1.86% (active),-77.3% (active),-24.7% (active),-21.8% (active),-29% (active),-28.3% (active),-89.7% (active),-14.8% (active),-28.9% (active),-61.7% (active),,-13.3% (active),-19.4% (active),-45.5% (active),-62% (active),-10.4% (active),-97.7% (active)
Fc1cccc(Cl)c1/C=N/Nc1nc(N/N=C/c2c(F)cccc2Cl)nc(N2CCCCC2)n1,61%,32.3%,-4.19% (active),42.1%,-3.38% (active),36.7%,2.57% (active),56.3%,11.7%,11.9%,3.94% (active),3.5% (active),37.5%,,26.8%,18.7%,18.3%,19.6%,44.9%,-59.1% (active)
COC(=O)[C@@H](Cc1c[nH]c2ccccc12)NC(=O)CCCCOc1cc(O)c2c(=O)cc(-c3ccccc3)oc2c1,93.3%,83.6%,94.3%,81.7%,76.8%,84.2%,91.2%,90.3%,97.1%,97.2%,80.8%,107%,72.3%,,92.2%,73.6%,66.3%,54.7%,101%,-97.8% (active)
C=C(C)[C@@H]1CC[C@]2(COP(=O)(OCC)OCC)CC[C@]3(C)[C@H](CC[C@@H]4[C@@]5(C)CC[C@H](OP(=O)(OCC)OCC)C(C)(C)[C@@H]5CC[C@]43C)[C@@H]12,69.7%,19.6%,50.8%,50.7%,45.3%,64.6%,14.6%,70.5%,46.8%,51.6%,6.86% (active),35.2%,75.3%,,42.2%,22.7%,43.1%,25.4%,77.5%,11.5%
O=C(/C=C/Nc1ccc(S(=O)(=O)Nc2ncccn2)cc1)c1ccc(N=Cc2c(O)[nH]c3ccccc23)cc1,116%,97.1%,127%,99.9%,113%,112%,105%,102%,101%,109%,104%,106%,102%,,103%,101%,108%,102%,118%,98.1%
CN(C)c1ccc(/C=N/Nc2nc(N/N=C/c3ccc(N(C)C)cc3)nc(N3CCCCC3)n2)cc1,77.5%,3.08% (active),-67.3% (active),68.6%,93.3%,105%,107%,-12.3% (active),104%,72.8%,0.121% (active),-4.67% (active),101%,,50%,84.8%,101%,-73.3% (active),41.7%,86.7%
CCCN1C=C/C(=C\C(=O)n2ccc3ccccc32)c2ccccc21,87.7%,56.9%,104%,76.2%,97.6%,96.4%,83.1%,88.2%,102%,95.4%,80.3%,74.7%,90.8%,,90.3%,73.7%,68.9%,78.7%,90.6%,82.1%
CC(C)(C)OC(=O)Nc1ccc(-c2cccc(Oc3ccc4nnc(Cl)n4n3)c2)cc1,82.7%,31.2%,106%,83.8%,89.8%,104%,84.1%,92.7%,87.1%,65.9%,65%,84.7%,126%,,91.2%,51.1%,63.6%,82.9%,96.9%,19.5%
C#CCN(C)CCCOc1ccc(NC(=O)CCCCCCCCC(=O)NO)cc1Cl,81.7%,40.7%,45.9%,89.5%,37.3%,97.8%,50.2%,74.5%,42.8%,72.9%,75%,67.8%,63.4%,,64.3%,73.9%,40.6%,4.6% (active),77%,54.9%
CC1=C(C)C(=O)C(Nc2ccc3c(c2)OCO3)=C(Br)C1=O,109%,3.43% (active),112%,69.4%,105%,96.7%,96.8%,106%,94.3%,105%,101%,109%,74.3%,,103%,86%,87.4%,77.2%,110%,90.2%
NC(=O)c1ncn2c(=O)n(CCF)nnc12,38.6%,26.7%,72.8%,66.8%,96.6%,57.3%,34.7%,63.9%,80.9%,33.9%,80.4%,57.4%,50.6%,,93.7%,71.6%,49.6%,26.1%,87%,92.5%
NS(=O)(=O)c1cccc(Nc2nc(SCC(=O)c3ccc(Cl)cc3)nc3c2CCC3)c1,97.6%,90.2%,96.4%,92.5%,82.2%,82.8%,93.1%,88.3%,104%,101%,96.7%,109%,87%,,63.9%,93.9%,97.1%,86.2%,104%,94.9%
Cc1ccc(-c2cc3nc(C(Cl)Cl)nc(-c4ccc(S(=O)(=O)N(C)C)cc4)n3n2)cc1,85.3%,41%,100%,95.1%,90.1%,98.7%,86.2%,80.3%,100%,93.1%,74.9%,66.5%,108%,,83.8%,91.7%,88.9%,45.7%,99.5%,91.5%
